# Assay results published in PubChem BioAssay AID2551 (National Center for Advancing Translational Sciences (NCATS), 2010).
# Screen size: about 310,000 compounds; about 17,000 (5.5%) were called active. Roughly 11% stayed inconclusive and do not appear here. For the sample, actives were picked, then their nearest neighbours and some compounds at random. A number with no mark means an inactive call. Calls come from the whole dose curve; as a rule, active = well fitted inhibition curve with a large enough effect; inconclusive = small, poorly fitted or top-dose-only effect, or effect the other way; inactive = no such curve, though single readings can be large or run the other way.
# Target: Nuclear receptor ROR-gamma (Mus musculus) (UniProt P51450)
# Assay: qHTS for inhibitors of ROR gamma transcriptional activity; note: nearly all actives have a fitted effect of over 60% in size
# Conditions: Drosophila S2 Gal4-RORgamma UAS-luciferase reporter, 20 h; series mostly up to 53.6 µM; activity change, negative = inhibition: at the top concentration
# Outline: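 Read-out: Photinus luciferase luminescence; inhibitors lower reporter signal. Insect Schneider cells with Gal4-ROR gamma fusion under metallothionein promoter, UAS reporter; 700 uM final copper sulfate induction, 20 hr, ambient temperature.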
# % is set by controls: 0 for no effect and ±100 for the full control effect; potency is the fitted concentration of half-maximal effect.
# Nuclear receptor ROR-gamma (Mus musculus), sequence (P51450 whole entry, looked up): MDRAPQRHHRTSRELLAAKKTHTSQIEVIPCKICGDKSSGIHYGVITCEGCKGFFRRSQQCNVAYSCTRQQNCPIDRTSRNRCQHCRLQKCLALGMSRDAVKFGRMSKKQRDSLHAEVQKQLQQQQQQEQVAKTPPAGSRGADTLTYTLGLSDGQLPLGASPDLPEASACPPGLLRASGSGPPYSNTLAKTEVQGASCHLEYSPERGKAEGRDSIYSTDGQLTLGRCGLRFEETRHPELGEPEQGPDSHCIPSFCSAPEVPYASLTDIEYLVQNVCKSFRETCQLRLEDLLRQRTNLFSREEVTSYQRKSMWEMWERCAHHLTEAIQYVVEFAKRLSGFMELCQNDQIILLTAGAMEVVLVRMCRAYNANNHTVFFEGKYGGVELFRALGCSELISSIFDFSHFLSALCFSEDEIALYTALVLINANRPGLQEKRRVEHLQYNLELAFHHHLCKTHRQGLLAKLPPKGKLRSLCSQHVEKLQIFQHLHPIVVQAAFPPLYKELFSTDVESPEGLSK
Compound,"activity change, negative = inhibition",Potency
COc1ccc2nc(NC(=O)NC3CCCCC3)sc2c1,5.57%,
CCCOc1cccc(C(=O)NCCCNC(=O)c2cccnc2)c1,22.3%,
Cn1c(=O)c(-c2ccccc2)nc2cnc(N3CCNCC3)nc21,-20.6%,
CC1Cc2ccccc2N1C(=O)c1cc2sccc2n1Cc1ccccc1 (stereo not drawn),27.1%,
Clc1ccc(C(Cn2ccnc2)OCc2ccsc2Cl)c(Cl)c1 (stereo not drawn),,12.6 µM (active)
CC1CN(CC(=O)NC(C)c2ccccc2)CC(C)O1 (stereo not drawn),-6.55%,
N#Cc1cc([N+](=O)[O-])ccc1Oc1cccc(/C=N/NC(=O)c2ccc(Cl)cc2)c1,3.47%,
COc1ccc(CC(=O)NC2CCSc3ccccc32)cc1OC (stereo not drawn),7.66%,
COc1ccc(C(C)NC(=O)C2CCCC2)cc1 (stereo not drawn),3.72%,
COc1ccc(N2C(=O)C(Cc3ccccc3)NC2=S)cc1 (stereo not drawn),-5.44%,
Cc1cccc(C(=O)NC(=S)N(C)C2CCCCC2)c1,,1.78 µM (active)
Cc1cccc(C(=O)O)c1,-7.78%,
Cc1ccccc1N(C(=O)CNC(=O)c1cccs1)C(C(=O)NC1CCCC1)c1ccncc1 (stereo not drawn),20.7%,
CCOC(=O)C1CCN(C(=O)COc2cccc3ccccc23)CC1,24.6%,
Cc1cc(C)c2c(NC(=O)C3CC3)nn(C)c2n1,10.5%,
COc1ccc(N2CCN(Cc3nnc(-c4ccccc4)o3)CC2)cc1,2.46%,
Cn1c(=O)c2c(nc(NCCc3ccccc3)n2Cc2ccccc2)n(C)c1=O,,11.2 µM (active)
COc1ccc(-c2[nH]ncc2/C=N/NC(=O)c2cc(Br)ccc2O)c(OC)c1,,2.24 µM (active)
CN(CC(=O)Nc1ccc(Cl)cc1)C(=O)CNC(=O)c1ccc2ccccc2c1,30.7%,
CCOc1ccc(C(O)Cc2nc3ccccc3n2C)cc1 (stereo not drawn),11.9%,

Compound,"activity change, negative = inhibition",Potency
O=C(Nc1ccccc1)c1ccco1,-3.1%,
COc1ccccc1CNc1ncnc2ccc(-c3c(C)noc3C)cc12,,5.01 µM (active)
NS(=O)(=O)c1cccc(NC(=O)CC23CC4CC(CC(Br)(C4)C2)C3)c1,15.7%,
CCc1cccc(C)c1NS(=O)(=O)c1cc(Br)cnc1N,-4.25%,
CCOc1ccccc1/C=N/Nc1nc2ccccc2o1,,6.31 µM (active)
CN(C)C(=O)CCC(=O)N1CCCCC1C(=O)Nc1ccc(Oc2ccccc2F)cc1 (stereo not drawn),21.8%,
CCOc1ccc(-c2noc(CCC(=O)NC3CCCC3)n2)cc1OC,13.1%,
CCCCNC(=O)c1c[nH]c2ccc(S(=O)(=O)Nc3ccc(OCC)cc3)cc2c1=O,,7.94 µM (active)
CC(=O)NC(=O)c1ccccc1O,-0.919%,
COC(=O)c1c(C)[nH]c(C(=O)/C=C/c2ccc(Cl)cc2)c1C,,0.282 µM (active)
COC(=O)c1cn(-c2ccccc2)nc1-c1cccnc1,-14.8%,
COc1ccc(-c2nnc(SCC(=O)c3cccs3)o2)c(OC)c1,31.9%,
COc1ccc(NC(=S)N2CCC(NC(=O)c3cccc(F)c3)CC2)cc1,-21.7%,
COc1cc(C(=O)NC(=S)NCc2ccco2)cc(OC)c1OC,,6.31 µM (active)
CCOC(=O)C1CN(S(=O)(=O)c2ccc(OC)cc2)c2cc(Cl)ccc2O1 (stereo not drawn),-1.61%,
COc1ccc(C)cc1NC(=O)CN(C)S(=O)(=O)c1ccc2c(c1)n(C)c(=O)c(=O)n2C,-2.02%,
O=C(C1CCCO1)N1CCN(C(=S)Nc2cccc(Cl)c2)CC1 (stereo not drawn),-2.03%,
O=C1CSC(c2ccccc2)N1c1nc(-c2ccc(Cl)cc2Cl)cs1 (stereo not drawn),-5.73%,
Cc1ccc(C(=O)CNc2ccc(F)cc2)cc1,0.535%,
O=C(CN1CCN(c2cccc(Cl)c2)CC1)Nc1ccc(S(=O)(=O)N2CCOCC2)cc1,14.7%,

Compound,"activity change, negative = inhibition",Potency
COc1ccc(C(=O)Nc2c(N)nc(SCC(=O)Nc3ccc(C(C)=O)cc3)[nH]c2=O)cc1,-19.8%,
Cc1ccc2c(c1)c1ncn(CCC3=CCCCC3)c(=O)c1n2C,4.27%,
COc1ccc(-c2cn[nH]c2-c2ccc(OC)cc2)cc1,-17.9%,
CCOC(=O)c1cn[nH]c1NC(=S)Nc1ccccc1,0%,
Fc1ccc(-c2ccc(CNCc3ccccn3)o2)cc1Cl,,11.2 µM (active)
CCOc1ccc(NC(=S)N2CCC(NC(=O)c3ccccc3)CC2)cc1,0.515%,
Cc1ccccc1C(=O)Nc1ccccc1NC(=O)c1ccccc1C,-10.9%,
Cc1ccc(C2C3=C(Nc4[nH]n(-c5ccccc5)c(=O)c42)c2ccccc2C3=O)cc1 (stereo not drawn),-1.07%,
Nc1cc(N)nc(SCc2cccc(F)c2)n1,19.2%,
COc1ccc(CCNC(=O)CCCCCNC(=O)N2CCn3c2nc2ccccc23)cc1OC,4.74%,
CCOc1ccccc1NC(=O)C12CC3CC(C1)CC(c1ccc(C)cc1)(C3)C2,8.47%,
CCOc1cc(NC(=O)Nc2ccccc2)c(OCC)cc1NC(=O)CC,40.9%,
Cc1cc(-c2n[nH]c(=S)n2-c2ccc(C)c(C)c2)no1,6.4%,
Cc1ccc(OCC(=O)NCCCNC(=O)c2ccco2)cc1C,10.6%,
Cc1cc(C)cc(NC(=S)NCCCN2CCOCC2)c1,-41.7%,
CCc1cccc(NC(=O)CCCN2C(=O)C(c3ccccc3)Oc3cccnc32)c1 (stereo not drawn),18%,
CN(CC(=O)Nc1c(Cl)cccc1Cl)C(=O)CNC(=O)C1CCCCC1,6.57%,
CCc1ccc(C(=O)NC(=S)Nc2ccccc2N2CCOCC2)cc1,,3.55 µM (active)
